Laboratory results as given in PubChem BioAssay (NCATS).
Records with an inconclusive call do not appear. A call without a number means that no potency is given here. The source made the active and inactive calls. Calls follow the shape of the dose curve; as a rule, active = well fitted curve in the direction sought with a large enough effect; inconclusive = small, poorly fitted or top-dose-only effect, or another doubt; inactive = no such curve, though single readings can be large; an effect the other way counts as inactive or inconclusive. Numbered stars: 1 amine (or outer) side, 2 acyl side, 3 side chain; on linkers, the order of the positions; unused ones are H or OH. Bridge positions count the residues as written; N and C are the ends. Square brackets hold non-standard residues; d marks the D form. Peptide text beside a SMILES is read from it. * marks the point of attachment. ξ: configuration not given here. ΔAla(Z-3-ureido) = NC(=O)N/C=C(\N)C(=O)O; X1 = NC1=NCCC(C(N[*:1])C(=O)[*:2])N1; ξβ3hOrn = NCCCC(N)CC(=O)*; Orn = NCCC[CH](N)C(=O)O; Dap = NC[CH](N)C(=O)O

Key:
[1] = S16 Schwann cell PMP22 intronic element firefly luciferase assay (AID 624032); also: nearly all actives have a fitted effect of over 30% in size
Summary of the method: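 Rat S16 Schwann cells stably carrying firefly luciferase driven by a PMP22 intronic element, in 10% FBS, treated 24 h at 37 C. ONE-Glo luminescence normalized to PTC124 control and DMSO (0%); curves classed by r2, magnitude and activity.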

3D7 = test: qHTS profiling for inhibitors of Plasmodium falciparum proliferation (AID 504749); also: nearly all actives have a fitted effect of over 60% in size; conditions: P. falciparum in erythrocytes, SYBR Green DNA, 72 h; series mostly up to 28.7 µM
Summary of the method: (§1)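 SYBR Green fluorescence (ex 485 nm, em 535 nm) reports parasite DNA after 72 h compound exposure of infected red cells at 0.3% parasitemia, 2.5% hematocrit; signal normalized to 0.29 uM artemisinin and vehicle wells.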

AS120 = test: as above; conditions: P. falciparum in erythrocytes, SYBR Green DNA, 72 h; series mostly up to 28.7 µM
Summary of the method: as §1

ATS95 = test: as above; conditions: P. falciparum in erythrocytes, SYBR Green DNA, 72 h; series mostly up to 28.7 µM
Summary of the method: as §1

C2A = test: as above; conditions: P. falciparum in erythrocytes, SYBR Green DNA, 72 h; series mostly up to 28.7 µM
Summary of the method: as §1

CP191 = test: as above; conditions: P. falciparum in erythrocytes, SYBR Green DNA, 72 h; series mostly up to 28.7 µM
Summary of the method: as §1

CP211 = test: as above; conditions: P. falciparum in erythrocytes, SYBR Green DNA, 72 h; series mostly up to 28.7 µM
Summary of the method: as §1

CP247 = test: as above; conditions: P. falciparum in erythrocytes, SYBR Green DNA, 72 h; series mostly up to 28.7 µM
Summary of the method: as §1

CP250 = test: as above; conditions: P. falciparum in erythrocytes, SYBR Green DNA, 72 h; series mostly up to 28.7 µM
Summary of the method: as §1

CP262 = test: as above; conditions: P. falciparum in erythrocytes, SYBR Green DNA, 72 h; series mostly up to 28.7 µM
Summary of the method: as §1

CP297 = test: as above; conditions: P. falciparum in erythrocytes, SYBR Green DNA, 72 h; series mostly up to 28.7 µM
Summary of the method: as §1

CP335 = test: as above; conditions: P. falciparum in erythrocytes, SYBR Green DNA, 72 h; series mostly up to 28.7 µM
Summary of the method: as §1

Dd2 = test: as above; conditions: P. falciparum in erythrocytes, SYBR Green DNA, 72 h; series mostly up to 28.7 µM
Summary of the method: as §1

ECU = test: as above; conditions: P. falciparum in erythrocytes, SYBR Green DNA, 72 h; series mostly up to 28.7 µM
Summary of the method: as §1

N140 = test: as above; conditions: P. falciparum in erythrocytes, SYBR Green DNA, 72 h; series mostly up to 28.7 µM
Summary of the method: as §1

P93_24 = test: as above; conditions: P. falciparum in erythrocytes, SYBR Green DNA, 72 h; series mostly up to 28.7 µM
Summary of the method: as §1

PAD = test: as above; conditions: P. falciparum in erythrocytes, SYBR Green DNA, 72 h; series mostly up to 28.7 µM
Summary of the method: as §1

SC27B = test: as above; conditions: P. falciparum in erythrocytes, SYBR Green DNA, 72 h; series mostly up to 28.7 µM
Summary of the method: as §1

TAB113 = test: as above; conditions: P. falciparum in erythrocytes, SYBR Green DNA, 72 h; series mostly up to 28.7 µM
Summary of the method: as §1

TAB165 = test: as above; conditions: P. falciparum in erythrocytes, SYBR Green DNA, 72 h; series mostly up to 28.7 µM
Summary of the method: as §1
Potency is read from the fitted curve at half-maximal effect.

SMILES	Potency [1]	Potency (3D7)	Potency (AS120)	Potency (ATS95)	Potency (C2A)	Potency (CP191)	Potency (CP211)	Potency (CP247)	Potency (CP250)	Potency (CP262)	Potency (CP297)	Potency (CP335)	Potency (Dd2)	Potency (ECU)	Potency (N140)	Potency (P93_24)	Potency (PAD)	Potency (SC27B)	Potency (TAB113)	Potency (TAB165)
CC(=O)OCC(=O)[C@@]1(O)CCC2C3CCC4=CC(=O)CC[C@]4(C)C3=CC[C@@]21C (stereo partly drawn)	inactive	inactive	inactive	inactive	inactive	inactive	inactive	inactive	inactive	inactive	inactive	inactive	inactive	inactive	inactive	inactive	inactive	inactive	inactive	inactive
O=C1/C(=C\c2cccs2)CCC/C1=C/c1cccs1	inactive	inactive	inactive	inactive	inactive		inactive	inactive	inactive	inactive	inactive		inactive	inactive	inactive	inactive	inactive	inactive	inactive	inactive
C=CC1=C(C(=O)O)N2C(=O)[C@@H](NC(=O)C(N=O)c3csc(N)n3)[C@H]2SC1 (stereo partly drawn)	inactive	inactive	inactive	inactive	inactive	inactive	inactive	inactive	inactive	inactive	inactive	inactive	inactive	inactive	inactive	inactive	inactive	inactive	inactive	inactive
CC(C)CC1NC(=O)C(CCCN)NC(=O)C(C(C)C)NC(=O)C2CCCN2C(=O)C(Cc2ccccc2)NC(=O)C(CC(C)C)NC(=O)C(CCCN)NC(=O)C(C(C)C)NC(=O)C2CCCN2C(=O)C(Cc2ccccc2)NC1=O (stereo not drawn) (cyclo(FPV[Orn]LFPV[Orn]L); configuration not given here)	642 nM (active)		2.8 nM (active)	0.9 nM (active)	2.5 nM (active)	2.8 nM (active)	1.3 nM (active)	2.8 nM (active)	2 nM (active)		1.2 nM (active)	0.5 nM (active)	1.1 nM (active)	3.2 nM (active)	1.3 nM (active)	2 nM (active)	0.8 nM (active)	6.3 nM (active)	2.2 nM (active)	1.3 nM (active)
CCC(C)C1NC(=O)C(Cc2ccc(O)cc2)NC(=O)C(N)CSSCC(C(=O)N2CCCC2C(=O)NC(CC(C)C)C(=O)NCC(N)=O)NC(=O)C(CC(N)=O)NC(=O)C(CCC(N)=O)NC1=O (stereo not drawn)	inactive	inactive	inactive	inactive	inactive	inactive	inactive		inactive	inactive	inactive	inactive	inactive	inactive	inactive	inactive	inactive	inactive	inactive	inactive
NC(=O)CCC1NC(=O)C(Cc2ccccc2)NC(=O)C(Cc2ccc(O)cc2)NC(=O)CCSSCC(C(=O)N2CCCC2C(=O)NC(CCCN=C(N)N)C(=O)NCC(N)=O)NC(=O)C(CC(N)=O)NC1=O (stereo not drawn)	inactive	inactive	inactive	inactive	inactive	inactive	inactive	inactive	inactive	inactive	inactive	inactive	inactive	inactive	inactive	inactive	inactive	inactive	inactive	inactive
CC1(C)C(/C=C/C=C/C=C/C=C2\N(CCCCS(=O)(=O)O)c3ccc4ccccc4c3C2(C)C)=[N+](CCCCS(=O)(=O)[O-])c2ccc3ccccc3c21	inactive		inactive	inactive	inactive	inactive	inactive	inactive	inactive	inactive	inactive		inactive	inactive	inactive	inactive	inactive	inactive	inactive	inactive
COc1ccc(-c2nc3ccc(C4=C(C)CC(=O)NN4)cc3[nH]2)cc1	inactive					inactive			inactive	inactive		inactive								
O=C(O)c1ccccc1-c1c2cc(Br)c(=O)c(Br)c-2oc2c(Br)c(O)c(Br)cc12	inactive	inactive	inactive	inactive	inactive	inactive	inactive	inactive	inactive	inactive		inactive	inactive	inactive	inactive	inactive	inactive	inactive	inactive	inactive
Cn1cc(O)nc1NC(=O)Nc1cccc(Cl)c1	inactive	inactive	inactive	inactive	inactive		inactive	inactive			inactive	inactive	inactive	inactive	inactive	inactive	inactive	inactive	inactive	inactive
NCCCC(N)CC(=O)NCC1NC(=O)C(CO)NC(=O)C(N)CNC(=O)C(C2CCN=C(N)N2)NC(=O)/C(=C/NC(N)=O)NC1=O (stereo not drawn) (H-[Dap]S[Dap](ξβ3hOrn)[ΔAla(Z-3-ureido)][X1]; lactam 1-C; configuration not given here)		inactive	inactive	inactive	inactive	inactive	inactive	inactive	inactive	inactive	inactive	inactive	inactive	inactive	inactive	inactive	inactive	inactive	inactive	inactive
